# According to PubChem BioAssay AID647 (Vanderbilt High Throughput Screening Facility, 2007):
# Among all 2,200 compounds or so, about 1,400 (64%) were called active. The set was probably picked from earlier hits. Only a sample is shown. A number with no mark means an inactive call.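 How the source made its calls: active means luminescence in either replicate above plate mean of wells with a partly effective reference agonist dose plus 3 SD; inactive means the rest.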
# Assay: effects on beta-adrenoceptor cAMP reporter signal – cell-based, secondary assay 2, luminescence, counter-screen for D1 allosteric modulator project, confirmation (AID 647);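 further: isoproterenol raises cAMP through native beta-adrenoceptor Gs so signal bypasses D1; raw luminescence counts from the Envision reader with one value per duplicate well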
# Conditions: HEK293 D1 CRE-luciferase, isoproterenol EC30 counter-screen; at 10 µM; stronger effect = higher value
row,SMILES,luminescence
1,COc1ccc(Nc2cc(C)nc(-n3nc(C)cc3C)n2)cc1,3540 (active)
2,O=S(=O)(c1cccs1)N1CCc2ccccc2C1,3530 (active)
3,CCOc1cc(-c2noc(CCC(=O)N3CCOCC3)n2)ccc1OC,2630
4,COc1ccc(CCNC(=O)c2cc3sccc3n2C)cc1OC,3110
5,c1ccc(COc2nsnc2N2CCOCC2)cc1,4500
6,CCSc1ncnc2c(C#N)c3n(c12)CCCCC3,6230 (active)
7,CCCS(=O)(=O)N1CCC(C(=O)NCCc2ccc(OC)c(OC)c2)CC1,2720
8,CCn1cc(C(=O)NCC2COc3ccccc3O2)c2cc(OC)c(OC)cc2c1=O (configuration not stated),2910
9,CC1CCN(c2oc(-c3ccccc3F)nc2C#N)CC1,3380 (active)
10,Nc1ccc(S(=O)(=O)NC(=O)c2ccccc2)cc1,2950
11,Cn1c(=O)c2cn(-c3cccc4ccccc34)cc2n(C)c1=O,3300 (active)
12,Cn1c(/C(C#N)=C2/CCCCCN2)nc2ccccc21,3990 (active)
13,O/N=C(\c1ccc2c(c1)OCCO2)C1CCCCC1,2880 (active)
14,COC(=O)[C@H](C(C)C)n1c(C)c(C(C)=O)c(C(C)=O)c1C,2600
15,CCCn1c(=NC(C)=O)c(C(=O)OCC)cc2c(=O)n3ccccc3nc21,2650
16,CCOC(=O)c1cc2n(c1C)-c1ccccc1C2=O,3830 (active)
17,Cc1ccc(-c2nn(-c3ccccc3)cc2CN(Cc2ccccc2)C(=O)CCC(=O)O)o1,4080 (active)
18,CCOc1ccc(Nc2oc(Cc3ccccc3)nc2C#N)cc1,5850 (active)
19,N#CCSc1nc2ccccc2c(=O)n1-c1ccccc1,4560 (active)
20,CCOc1ccc(-c2nnn(CC(=O)N3CCN(c4ccc(OC)cc4)CC3)n2)cc1OCC,3110 (active)
21,CCCCc1c(O)nc2n(c1=O)CCS2,2460
22,N#CCCN1CCN(S(=O)(=O)c2ccc(S(=O)(=O)NC3CCCCC3)cc2)CC1,2440

row,SMILES,luminescence
1,Cc1cc(C(F)(F)F)nn1-c1nc(-c2ccco2)cc(C(F)(F)F)n1,3340 (active)
2,C/C(=C\C(=O)c1ccccc1)Nc1cccc(O)c1,2540
3,CCOc1cc(C(=O)N2CCc3cc(OC)c(OC)cc3C2)ccc1OC(F)F,11500 (active)
4,COc1ccc(-c2nnco2)cc1OC,3030 (active)
5,O=C(NCc1ccccn1)c1ccc2nc(-c3ccco3)c(-c3ccco3)nc2c1,2550
6,N#Cc1nc(N)nc(N(c2ccccc2)c2ccccc2)n1,2880
7,CCn1c(=N)c(S(=O)(=O)c2ccc(F)cc2)cc2c(=O)n3ccccc3nc21,5680 (active)
8,COc1cc(-c2nn3c(-c4cccc(C)c4)nnc3s2)cc(OC)c1OC,4430 (active)
9,Oc1ccc(-c2csc(Nc3cccnc3)n2)cc1,3250 (active)
10,CCCc1nc(N)nc2c1C(=O)CC(C)(C)C2,4320 (active)
11,CCOC(=O)c1cc(C)sc1NC(=O)C1CCC1,4600 (active)
12,CCn1nc(C(=O)OCC(=O)N2c3ccccc3CC2C)c2ccccc2c1=O (configuration not stated),2840
13,CCOc1ccc2[nH]c(=O)c(C(c3nnnn3CCOC)N3CCOCC3)cc2c1 (configuration not stated),2250
14,Cc1ccc(S(=O)(=O)c2c(N)n(C)c3nc4ccccc4nc23)cc1,3490 (active)
15,CC1(C)Cc2ccccc2-c2nc(CN3CCOCC3)[nH]c(=O)c21,3540 (active)
16,Cc1ccc(C2CC(c3cccc(C)c3)n3nc(N)nc3N2)cc1 (configuration not stated),2800
17,COC(=O)C(C)C1Sc2ccccc2NC1=O (configuration not stated),3160
18,COC(=O)C1=C(C)NC2=C(C(=O)c3ccccc32)C1c1ccc(-c2ccc(C(=O)O)cc2)o1 (configuration not stated),2560
19,C=CCSc1nc2c(c(=O)[nH]1)C(C(C)C)C(C#N)=C(N)O2 (configuration not stated),5180 (active)
20,CCOC(=O)/C=c1\s/c(=C\c2ccccc2OC)c(=O)n1CC(=O)N1CCOCC1,3580 (active)
21,Cc1ccc(C2CC(c3cccc(Br)c3)n3nc(N)nc3N2)cc1 (configuration not stated),3660 (active)
22,O=C(CSc1nnc2scc(-c3ccc(F)cc3)n12)NCc1ccco1,2580

row,SMILES,luminescence
1,CCOc1ccc(Cn2c(SCCCCC#N)nc3c2c(=O)n(C)c(=O)n3C)cc1OCC,5750 (active)
2,COc1ccc(NC(=O)C2CCCN(S(=O)(=O)c3cccc4cccnc34)C2)cc1OC (configuration not stated),3940 (active)
3,CC1Oc2ccccc2N(Cc2cccnc2)C1=O (configuration not stated),2840 (active)
4,C#CCNc1nc(C(C)C)nc2c1nnn2Cc1ccccc1F,3140 (active)
5,CCc1cc(=O)oc2cc(OCC(=O)N3CCCc4ccccc43)ccc12,4550 (active)
6,CCSc1nc(C)nc2c1oc1ccccc12,3530 (active)
7,CCNc1nc(NCC)nc(N(C)n2cnnc2)n1,3650 (active)
8,O=c1cc(-c2ccccc2)nc(N2CCCCC2)[nH]1,3010
9,COc1ncnc2c1N=C1CC(C)(C)CC(N)=C1S2,2960
10,c1ccc2c(NCC3CCCO3)nc(-c3ccncc3)nc2c1 (configuration not stated),3220 (active)
11,CN(C)c1nc(N)nc(CSc2nnnn2-c2cccc3ccccc23)n1,3420 (active)
12,CC(=O)OC(C)C[N+](C)(C)C (configuration not stated),2500
13,Cc1nn(-c2ccccc2)c2c1C(=O)NC(=O)C(C)(C)C2,3700 (active)
14,COc1ccc(CCN(C)C(=O)C2CCCN(Cc3ccc(OC)c(OC)c3)C2)cc1OC (configuration not stated),2610
15,c1ccc(-c2nnc3n2NC(c2ccc4c(c2)OCO4)S3)cc1 (configuration not stated),3680 (active)
16,CCCCNc1nc2ccccc2nc1NS(=O)(=O)c1cccs1,3780 (active)
17,COc1cc(NC(=O)N2CCOCC2)cc(OC)c1,2540
18,COc1ncnc2sc3c(c12)CCCC3,2970
19,CC(C)c1cc(C(=O)O)on1,2070
20,c1coc(-c2nc3nc4ccccc4n3nc2-c2ccco2)c1,4380 (active)
21,COc1ccc(S(=O)(=O)Nc2ccc(S(=O)(=O)N3CCCCC3)cc2)cc1OC,3220 (active)
22,CCOc1ccc2c(c1)cc(CN(C(=O)CC)C1CCCCC1)c1nnnn12,3880 (active)

row,SMILES,luminescence
1,COc1ccc(-c2nnc(SCC(=O)NC3CCCCC3)o2)cc1OC,3200 (active)
2,CCc1ccc2oc(=O)cc(CN3CCCCC3C)c2c1 (configuration not stated),3040 (active)
3,COC(=O)Nc1ncc(CN2C(=O)c3ccccc3C2=O)s1,2570
4,COC(=O)c1ccccc1NC(=O)C1CCN(S(=O)(=O)c2cc(OC)ccc2OC)CC1,3570 (active)
5,COc1ccc(-c2nnn(Cc3nc(N)nc(N4CCCCC4)n3)n2)cc1,3650 (active)
6,CCCSc1nc2c(c(=O)[nH]c(=O)n2C)n1CCc1ccccc1,6090 (active)
7,O=C(NCc1ccco1)c1cnn2c(C(F)(F)F)cc(-c3ccco3)nc12,3240
8,CC1CCN(c2nc3c(c(=O)[nH]c(=O)n3C)n2CCCc2ccccc2)CC1,5160 (active)
9,CCOC(=O)c1c(NC(=O)CSc2nnc(Cc3csc(N)n3)n2C)sc(C)c1C,2440
10,Cn1c(=O)c2[nH]c(NCC3CCCO3)nc2n(-c2ccccc2)c1=O (configuration not stated),2780
11,COc1ccc(Nc2oc(-c3ccccc3Cl)nc2C#N)cc1,3960 (active)
12,CN1CCN(CC(O)COCc2ccc3c(c2)OCO3)CC1 (configuration not stated),5380
13,CCOc1ccccc1C1CC(c2ccccc2)Nc2nc(N)nn21 (configuration not stated),3190
14,N#Cc1c(N)sc2c1CCN(C(=O)OCc1ccccc1)C2,5320 (active)
15,COc1nc(NCc2ccc(Cl)cc2)nc(OC)n1,2930
16,CC(=O)Nc1cccc(Oc2cc(C#N)c(C#N)cc2N2CCOCC2)c1,4140 (active)
17,O=C(c1ccco1)N1CCN=C1SCc1cccc(Cl)c1,3200 (active)
18,COc1ccc(CCNc2ncnc3nc[nH]c23)cc1OC,3430 (active)
19,C/C(Cl)=C\Cn1c(Nc2cccc(C)c2)nc2c1c(=O)n(C)c(=O)n2C,3460 (active)
20,CC(=O)c1ccc(Oc2cc(C)nc(-n3nc(C)cc3C)n2)cc1,6880 (active)
21,COc1ccc(-n2c(Cc3cccn3C)nnc2SCC(=O)Nc2cc(C)cc(C)c2)cc1,2370
22,COc1ccc(S(=O)(=O)N(C)CC(=O)Nc2ccc3c(c2)OCCO3)cc1OC,3480 (active)

row,SMILES,luminescence
1,C=CCn1cnc2scc(-c3ccccc3)c2c1=O,3500 (active)
2,CCCN1Cc2cccc(C(=O)NCc3ccccc3)c2C1=O,3680 (active)
3,CC(C)n1c(C(O)c2ccccc2)nc2ccccc21 (configuration not stated),2350
4,CCCCSc1nc2c(c(=O)n1CC)SC(C)C2 (configuration not stated),2820
5,O=C(C1CCC1)N1CCc2cc(S(=O)(=O)NCc3cccnc3)ccc21,3060
6,COc1ccc(-c2nn3c(-c4ccccc4)nnc3s2)cc1OC,8440 (active)
7,COc1ccc(-c2n[nH]c(C)c2-c2ccc(OC)c(OC)c2)c(O)c1,3290 (active)
8,CC(C)C1C2=C(CC(C)(C)CC2=O)ON1c1ccccc1 (configuration not stated),3320
9,Cc1cc(C)c2c(n1)nn1c(-n3ccnc3)cc(C)nc21,3020 (active)
10,COc1ccc(-c2cc(C(F)(F)F)nc(S(C)(=O)=O)n2)cc1OC,4780 (active)
11,CCCn1c(=O)c2[nH]c(C3CCCC3)nc2n(CCC)c1=O,3630 (active)
12,CCOc1cccc(-n2nnnc2-c2ccc(OC)cc2)c1,4040 (active)
13,CCOC(=O)c1c(NC(=O)CSc2nnc(CN3CCOCC3)n2C)sc2c1CCCC2,2880
14,N#Cc1nc(Cc2ccccc2)oc1NCCc1ccccc1,4280 (active)
15,CCC(=O)NC(=Nc1nc2ccccc2s1)NC(=O)CC,3180
16,CCCc1nc(-c2ccccc2O)n(-c2ccccc2)n1,3160 (active)
17,COc1ccc(CCNC(=O)CCn2c(=O)oc3ccccc32)cc1OC,3400 (active)
18,CCn1ncc(C2=NOC(C(=O)Nc3ccccc3C(=O)OC)C2)c1C (configuration not stated),5220 (active)
19,FC(F)(F)c1cc(-c2ccco2)nc(N2CCOCC2)n1,4220 (active)
